According to PubChem BioAssay (EPA / NIEHS):
Inconclusive results are not listed. Calls of active or inactive are those of the source. The calls were made as follows, unless noted: active = hit-call score of the fitted dose curve at least 0.9, where 1 is the maximum; inactive = score below 0.9.

How the values were obtained:
[1] = ATG_NFI_CIS: Attagene CIS-FACTORIAL HepG2 Assay for human Nuclear Factor I (NFI) (AID 2282989); conditions: HepG2 cis-regulatory reporter, NFI response element transcription; actives raise or lower the signal
How it was run: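 Transient MRTU transfection of HepG2 → 24 h chemical dosing → total RNA, oligo(dT) RT → PCR, 6-FAM primer extension, HpaI cut → capillary electrophoresis. Endpoint fitted bidirectionally relative to DMSO.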

[2] = molecular target: Myc proto-oncogene protein (Homo sapiens) (UniProt P01106); assay: ATG_Myc_CIS: Attagene CIS-FACTORIAL HepG2 Assay for human Myelocytomatosis (Myc) Proto-Oncogene Transcription Factor (AID 2282990); conditions: HepG2, Attagene cis-reporter transcription factor activity; actives raise or lower the signal
Sequence of Myc proto-oncogene protein (Homo sapiens) (P01106 whole entry, looked up, the tested form may be a part): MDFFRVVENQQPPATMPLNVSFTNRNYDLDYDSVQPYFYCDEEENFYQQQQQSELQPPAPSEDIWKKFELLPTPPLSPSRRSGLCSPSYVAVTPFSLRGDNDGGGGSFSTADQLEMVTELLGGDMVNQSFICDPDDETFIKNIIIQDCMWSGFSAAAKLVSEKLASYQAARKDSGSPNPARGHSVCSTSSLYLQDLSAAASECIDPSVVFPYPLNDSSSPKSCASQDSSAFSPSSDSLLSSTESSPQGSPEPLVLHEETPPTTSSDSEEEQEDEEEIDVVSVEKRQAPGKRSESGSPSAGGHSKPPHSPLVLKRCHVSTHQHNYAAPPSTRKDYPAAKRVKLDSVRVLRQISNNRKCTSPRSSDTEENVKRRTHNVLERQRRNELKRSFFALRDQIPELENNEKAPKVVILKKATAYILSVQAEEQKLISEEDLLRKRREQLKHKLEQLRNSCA
How it was run: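 Fluorescence intensity of reporter-specific cDNA fragments, separated by capillary electrophoresis, gives the signal. Transfected HepG2 cells carrying cis-promoter reporter constructs are incubated with compound for 24 h; DMSO serves as baseline.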

[3] = ATG_NF_kB_CIS: Attagene CIS-FACTORIAL HepG2 Assay for human Nuclear Factor Kappa B (NF-kB) (AID 2282991); conditions: HepG2 Attagene cis-factorial NF-kB reporter mRNA; actives raise or lower the signal
How it was run: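 Measures mRNA induction of an NF-kB-responsive cis-element reporter in HepG2 cells transfected with multiple reporter units, sampled 24 h post-dosing; quantified by fluorescence after RT-PCR and capillary electrophoresis, fitted for activation or inhibition against DMSO.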

[4] = ATG_NRF2_ARE_CIS: Attagene CIS-FACTORIAL HepG2 Assay for human Nuclear Factor Erythroid 2 Related Factor 2 (NFR2) response to Antioxidant Response Elements (ARE) (AID 2282992); conditions: HepG2 Attagene ARE/NRF2 reporter, transcription factor activity; actives raise or lower the signal;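 as to AC50: reporter mRNA level measured by RT-PCR and capillary electrophoresis fluorescence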
How it was run: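 Fluorescence intensity of reporter-specific cDNA fragments, separated by capillary electrophoresis, reflects mRNA induction in transfected HepG2 cells at 24 h. Activity is fitted bidirectionally, DMSO serving as baseline.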

[5] = ATG_Oct_MLP_CIS: Attagene CIS-FACTORIAL HepG2 Assay for human Octamer-Binding Transcription Factor (Oct) (AID 2282993); conditions: HepG2 Attagene cis-factorial Oct reporter, mRNA; actives raise or lower the signal
How it was run: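 Transient MRTU transfection of HepG2 → 24 h compound treatment → RNA isolation, reverse transcription, PCR → 6-FAM primer extension, HpaI digest → capillary electrophoresis. Activity fitted both directions against DMSO.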

[6] = molecular target: Cellular tumor antigen p53 (Homo sapiens) (UniProt P04637); assay: ATG_p53_CIS: Attagene CIS-FACTORIAL HepG2 Assay for human p53 Transcription Factor (AID 2282994); conditions: HepG2 p53 cis-element reporter, Attagene mRNA; actives raise or lower the signal
Sequence of Cellular tumor antigen p53 (Homo sapiens) (P04637 whole entry, looked up): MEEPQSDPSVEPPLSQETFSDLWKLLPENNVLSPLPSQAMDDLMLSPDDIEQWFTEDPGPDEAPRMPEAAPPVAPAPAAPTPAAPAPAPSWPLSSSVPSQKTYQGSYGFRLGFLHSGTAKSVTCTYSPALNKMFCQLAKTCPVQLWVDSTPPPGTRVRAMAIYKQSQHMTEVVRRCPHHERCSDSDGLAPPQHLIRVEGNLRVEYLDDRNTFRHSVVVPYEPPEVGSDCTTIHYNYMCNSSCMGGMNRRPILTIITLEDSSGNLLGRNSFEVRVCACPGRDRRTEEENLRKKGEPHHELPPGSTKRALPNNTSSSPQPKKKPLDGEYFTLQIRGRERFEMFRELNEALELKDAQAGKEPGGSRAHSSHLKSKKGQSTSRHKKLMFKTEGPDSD
How it was run: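 Transiently transfected HepG2 (multiple cis reporter transcription units); exposure 24 h; reporter RNA via RT-PCR, 6-FAM extension, 2 h HpaI digest at 37 C, CE detection; DMSO baseline.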

[7] = BSK_3C_TissueFactor: BioMAP Diversity Plus: 3C Assay for Tissue Factor Biomarker Activity (AID 2282997); conditions: BioMAP 3C HUVEC, tissue factor biomarker readout; actives raise or lower the signal
How it was run: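 Cells used were primary human umbilical vein endothelial cells. They were dosed with chemical, and after 24 h Tissue Factor was quantified by ELISA. Curves were fitted bidirectionally with DMSO as baseline.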

[8] = BSK_3C_uPAR: BioMAP Diversity Plus: 3C Assay for Urokinase-type plasminogen activator receptor (uPAR) Biomarker Activity (AID 2282998); conditions: BioMAP 3C HUVEC, uPAR biomarker ELISA; actives raise or lower the signal
How it was run: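 ELISA readout of uPAR on human vascular endothelium (umbilical vein primary cells), taken 24 h after chemical dosing. Increases and decreases are both fitted relative to DMSO vehicle.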

[9] = BSK_3C_VCAM1: BioMAP Diversity Plus: 3C Assay for Vascular cell adhesion molecule 1 (VCAM1) Biomarker Activity (AID 2282999); conditions: BioMAP 3C HUVEC, VCAM1 ELISA, cytokine-stimulated; actives raise or lower the signal
How it was run: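 HUVEC primary cells, 24 h compound exposure; VCAM-1 by ELISA; gain/loss of signal fitted bidirectionally vs DMSO baseline.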

[10] = BSK_4H_Eotaxin3: BioMAP Diversity Plus: 4H Assay for Eotaxin 3 Biomarker Activity (AID 2283000); conditions: primary human endothelial cells (HUVEC); actives raise or lower the signal;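 also: CCL26 protein level quantified by ELISA in parallel with SRB cytotoxicity check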
How it was run: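 Endothelial primary cells (human umbilical vein) exposed to compound for 24 h. ELISA detection of Eotaxin-3.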

[11] = molecular target: human Peroxisome Proliferator-activated Receptor alpha (PPARa), PPARA (gene 5465) (UniProt Q07869); assay: ATG_PPARa_TRANS: Attagene TRANS-FACTORIAL HepG2 Assay for human Peroxisome Proliferator-activated Receptor alpha (PPARa) (AID 2283001; active = hit-call score of the fitted dose curve at least 0.9, where 1 is the maximum)
Sequence of human Peroxisome Proliferator-activated Receptor alpha (PPARa), PPARA (gene 5465) (Q07869 whole entry, looked up, the tested form may be a part): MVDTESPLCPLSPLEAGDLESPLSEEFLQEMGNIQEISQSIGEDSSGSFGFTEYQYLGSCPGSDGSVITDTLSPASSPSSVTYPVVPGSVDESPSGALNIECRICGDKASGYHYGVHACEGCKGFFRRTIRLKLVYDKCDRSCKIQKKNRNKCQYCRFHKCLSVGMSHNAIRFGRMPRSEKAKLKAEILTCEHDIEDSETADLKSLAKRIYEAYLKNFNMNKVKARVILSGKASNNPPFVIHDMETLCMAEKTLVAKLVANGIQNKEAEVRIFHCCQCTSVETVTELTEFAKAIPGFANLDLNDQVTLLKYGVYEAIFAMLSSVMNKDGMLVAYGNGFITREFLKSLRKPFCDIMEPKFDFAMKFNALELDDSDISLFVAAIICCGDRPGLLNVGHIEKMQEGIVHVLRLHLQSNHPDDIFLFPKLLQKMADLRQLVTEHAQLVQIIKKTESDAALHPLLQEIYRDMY
How it was run: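 Transient HepG2 transfection, GAL4-UAS reporters, NR-Gal4 chimeras; 24 h compound exposure. Readout: reporter transcripts by RT-PCR, 6-FAM primer extension, HpaI digest, capillary electrophoresis. Positive direction vs DMSO baseline.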

[12] = molecular target: human Peroxisome Proliferator-activated Receptor delta (PPARd), PPARD (gene 5467) (UniProt Q03181); assay: ATG_PPARd_TRANS: Attagene TRANS-FACTORIAL HepG2 Assay for human Peroxisome Proliferator-activated Receptor delta (PPARd) (AID 2283002; active = hit-call score of the fitted dose curve at least 0.9, where 1 is the maximum)
Sequence of human Peroxisome Proliferator-activated Receptor delta (PPARd), PPARD (gene 5467) (Q03181 whole entry, looked up, the tested form may be a part): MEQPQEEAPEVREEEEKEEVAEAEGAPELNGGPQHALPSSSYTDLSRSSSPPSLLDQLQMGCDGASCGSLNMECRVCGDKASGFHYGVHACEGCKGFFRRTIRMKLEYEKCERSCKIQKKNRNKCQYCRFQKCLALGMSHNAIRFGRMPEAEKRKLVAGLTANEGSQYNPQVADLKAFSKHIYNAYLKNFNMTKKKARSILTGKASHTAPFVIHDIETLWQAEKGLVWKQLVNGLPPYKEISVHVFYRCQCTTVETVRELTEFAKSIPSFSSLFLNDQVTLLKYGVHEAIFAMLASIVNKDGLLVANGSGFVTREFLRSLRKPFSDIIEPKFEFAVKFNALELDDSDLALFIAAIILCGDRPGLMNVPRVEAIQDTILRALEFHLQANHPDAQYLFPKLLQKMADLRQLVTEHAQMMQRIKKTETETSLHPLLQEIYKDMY
How it was run: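 Fluorescence from capillary electrophoresis of labelled RT-PCR reporter fragments gives the signal; DMSO sets baseline. Cells: HepG2 transiently carrying GAL4-UAS reporter units plus chimeric nuclear receptor-Gal4 proteins, exposed to chemicals for 24 h.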

[13] = read-out: Intercellular Adhesion Molecule 1 (ICAM1), ICAM1 (gene 3383); assay: BSK_3C_ICAM1: BioMAP Diversity Plus: 3C Assay for Intercellular Adhesion Molecule 1 (ICAM1) Biomarker Activity (AID 2283003); conditions: primary human endothelial cells (HUVEC); actives raise or lower the signal
How it was run: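 ELISA read-out of ICAM-1; HUVEC (primary human), 3C system, 24 h post-dosing; bidirectional fit vs DMSO baseline.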

[14] = BSK_3C_Proliferation: Cell Proliferation Assessment in the BioMAP Diversity Plus: 3C Assay (AID 2283006); conditions: primary human endothelial cells (HUVEC);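 as to AC50: potency may reflect either rise or fall in cell number versus DMSO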
How it was run: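 HUVEC, sub-confluent; 48 h chemical exposure; 10% TCA fix, 0.1% SRB stain, A560 total protein. Gain or loss of signal fitted both directions vs DMSO control.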

[15] = molecular target: Peroxisome proliferator-activated receptor gamma (Homo sapiens) (UniProt P37231); assay: ATG_PPARg_TRANS: Attagene TRANS-FACTORIAL HepG2 Assay for human Peroxisome Proliferator-activated Receptor-gamma (PPARg) (AID 2283007; active = hit-call score of the fitted dose curve at least 0.9, where 1 is the maximum)
Sequence of Peroxisome proliferator-activated receptor gamma (Homo sapiens) (P37231 whole entry, looked up, the tested form may be a part): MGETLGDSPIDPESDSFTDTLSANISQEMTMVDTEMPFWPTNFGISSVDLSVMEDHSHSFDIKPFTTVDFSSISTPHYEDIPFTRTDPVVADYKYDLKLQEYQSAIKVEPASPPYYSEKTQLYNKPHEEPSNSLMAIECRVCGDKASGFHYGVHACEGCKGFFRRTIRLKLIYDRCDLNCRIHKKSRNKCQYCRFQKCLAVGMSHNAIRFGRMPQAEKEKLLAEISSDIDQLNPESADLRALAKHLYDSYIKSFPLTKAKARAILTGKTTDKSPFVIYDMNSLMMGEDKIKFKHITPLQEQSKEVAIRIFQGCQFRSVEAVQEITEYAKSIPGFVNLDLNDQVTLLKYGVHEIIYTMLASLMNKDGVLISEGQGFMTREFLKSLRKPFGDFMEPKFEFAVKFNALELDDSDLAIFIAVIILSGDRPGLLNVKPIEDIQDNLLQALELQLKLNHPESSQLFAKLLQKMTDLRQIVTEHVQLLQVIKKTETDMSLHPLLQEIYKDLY
How it was run: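 Gain-of-signal endpoint relative to DMSO, derived from reporter mRNA levels quantified by RT-PCR and capillary electrophoresis. Cells were HepG2 transiently expressing a chimeric NR-Gal4 construct with GAL4-UAS reporters, exposed to chemicals for 24 h.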

[16] = molecular target: Nuclear receptor subfamily 1 group I member 2 (Homo sapiens) (UniProt O75469); assay: ATG_PXR_TRANS: Attagene TRANS-FACTORIAL HepG2 Assay for human Pregnane X Receptor (PXR) (AID 2283008; active = hit-call score of the fitted dose curve at least 0.9, where 1 is the maximum)
Sequence of Nuclear receptor subfamily 1 group I member 2 (Homo sapiens) (O75469 whole entry, looked up, the tested form may be a part): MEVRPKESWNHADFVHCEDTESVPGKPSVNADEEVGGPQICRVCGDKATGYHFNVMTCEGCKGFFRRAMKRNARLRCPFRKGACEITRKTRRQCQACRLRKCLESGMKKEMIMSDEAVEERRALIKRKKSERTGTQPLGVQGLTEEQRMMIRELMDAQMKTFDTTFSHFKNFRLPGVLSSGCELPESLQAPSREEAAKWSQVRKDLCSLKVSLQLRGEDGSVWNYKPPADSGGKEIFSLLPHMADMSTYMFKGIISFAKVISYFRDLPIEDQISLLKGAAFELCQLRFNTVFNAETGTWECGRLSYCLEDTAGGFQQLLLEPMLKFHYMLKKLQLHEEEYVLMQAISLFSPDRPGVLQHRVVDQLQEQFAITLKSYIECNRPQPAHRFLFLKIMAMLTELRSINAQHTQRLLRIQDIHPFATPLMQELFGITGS
How it was run: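 Transient HepG2 transfectants carrying multiplexed reporter transcription units; PXR activity read through a Gal4 chimera. 24 h exposure. RT-PCR/CE fluorescence; upward curve fit referenced to DMSO.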

[17] = molecular target: Nuclear respiratory factor 1 (Homo sapiens) (UniProt Q16656); assay: ATG_NRF1_CIS: Attagene CIS-FACTORIAL HepG2 Assay for human Nuclear Respiratory Factor 1 (NRF1) Orphan Gene (AID 2282987); conditions: HepG2 NRF1 cis-element reporter, Attagene multiplex; actives raise or lower the signal
Sequence of Nuclear respiratory factor 1 (Homo sapiens) (Q16656 whole entry, looked up, the tested form may be a part): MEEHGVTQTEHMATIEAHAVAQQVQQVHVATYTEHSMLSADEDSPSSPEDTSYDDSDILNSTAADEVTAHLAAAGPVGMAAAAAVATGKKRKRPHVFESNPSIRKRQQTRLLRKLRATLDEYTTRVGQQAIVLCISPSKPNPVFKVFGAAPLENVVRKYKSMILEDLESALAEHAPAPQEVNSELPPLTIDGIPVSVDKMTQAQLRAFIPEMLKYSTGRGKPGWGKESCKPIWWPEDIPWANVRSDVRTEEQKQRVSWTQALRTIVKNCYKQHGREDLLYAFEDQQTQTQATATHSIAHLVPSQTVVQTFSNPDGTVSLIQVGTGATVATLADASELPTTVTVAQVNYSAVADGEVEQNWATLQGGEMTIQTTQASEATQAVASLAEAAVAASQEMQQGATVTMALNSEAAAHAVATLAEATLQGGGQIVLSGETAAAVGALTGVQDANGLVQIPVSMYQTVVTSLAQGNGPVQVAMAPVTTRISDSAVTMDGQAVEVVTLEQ
How it was run: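 Cells (HepG2, transient MRTU transfection) are exposed to compound for 24 h, then RNA isolated and reporter mRNA amplified and fluorescently labelled. Fragments are separated by capillary electrophoresis; signal change is fitted bidirectionally relative to DMSO.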

[18] = molecular target: Retinoic acid receptor alpha (Homo sapiens) (UniProt P10276); assay: ATG_RARa_TRANS: Attagene TRANS-FACTORIAL HepG2 Assay for human Retinoic Acid Receptor alpha (RARa) (AID 2283005; active = hit-call score of the fitted dose curve at least 0.9, where 1 is the maximum;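 as to AC50: potency for increased reporter signal meaning RARa activation over DMSO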)
Sequence of Retinoic acid receptor alpha (Homo sapiens) (P10276 whole entry, looked up, the tested form may be a part): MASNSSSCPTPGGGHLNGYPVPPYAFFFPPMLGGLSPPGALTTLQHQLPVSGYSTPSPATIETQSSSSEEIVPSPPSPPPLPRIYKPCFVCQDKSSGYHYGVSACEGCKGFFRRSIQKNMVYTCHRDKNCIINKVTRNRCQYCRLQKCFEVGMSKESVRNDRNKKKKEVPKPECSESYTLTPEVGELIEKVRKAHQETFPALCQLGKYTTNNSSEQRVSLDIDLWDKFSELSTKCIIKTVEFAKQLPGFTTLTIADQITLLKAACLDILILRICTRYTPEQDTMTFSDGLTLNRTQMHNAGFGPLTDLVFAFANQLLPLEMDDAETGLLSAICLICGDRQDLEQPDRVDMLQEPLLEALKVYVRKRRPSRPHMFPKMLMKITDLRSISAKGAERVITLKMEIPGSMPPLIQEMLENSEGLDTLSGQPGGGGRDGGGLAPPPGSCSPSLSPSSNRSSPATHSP
How it was run: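 HepG2 transiently transfected with multiplex GAL4-UAS reporter units including a human RARa–GAL4 chimera; 24 h compound exposure. Reporter mRNA quantified by RT-PCR, 6-FAM labeling and capillary electrophoresis; gain of signal versus DMSO.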

[19] = molecular target: human Retinoic Acid Receptor gamma (RARg), RARG (gene 5916) (UniProt P13631); assay: ATG_RARg_TRANS: Attagene TRANS-FACTORIAL HepG2 Assay for human Retinoic Acid Receptor gamma (RARg) (AID 2283009; active = hit-call score of the fitted dose curve at least 0.9, where 1 is the maximum)
Sequence of human Retinoic Acid Receptor gamma (RARg), RARG (gene 5916) (P13631 whole entry, looked up, the tested form may be a part): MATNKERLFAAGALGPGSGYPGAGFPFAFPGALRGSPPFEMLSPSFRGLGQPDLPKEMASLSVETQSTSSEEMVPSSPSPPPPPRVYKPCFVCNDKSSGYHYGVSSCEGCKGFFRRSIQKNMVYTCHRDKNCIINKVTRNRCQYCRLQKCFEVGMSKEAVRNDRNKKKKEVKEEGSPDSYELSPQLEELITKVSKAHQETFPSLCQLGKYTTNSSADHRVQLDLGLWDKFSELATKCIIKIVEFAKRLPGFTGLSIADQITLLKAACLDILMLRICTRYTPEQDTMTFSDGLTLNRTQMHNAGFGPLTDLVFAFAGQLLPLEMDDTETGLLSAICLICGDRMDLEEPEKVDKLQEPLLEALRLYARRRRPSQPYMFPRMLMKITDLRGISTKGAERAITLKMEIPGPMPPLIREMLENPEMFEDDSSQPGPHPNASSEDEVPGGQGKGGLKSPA
How it was run: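 Readout: reporter transcript levels via RT-PCR, 6-FAM primer-extension labelling, HpaI digestion and capillary electrophoresis. Cells: HepG2 carrying transfected RARg-GAL4 chimera plus UAS reporter set. Dosing 24 h; DMSO negative control.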

[20] = molecular target: human RAR-related Orphan Receptor beta (RORb), RORB (gene 6096) (UniProt Q92753); assay: ATG_RORb_TRANS: Attagene TRANS-FACTORIAL HepG2 Assay for human RAR-related Orphan Receptor beta (RORb) (AID 2283010; active = hit-call score of the fitted dose curve at least 0.9, where 1 is the maximum)
Sequence of human RAR-related Orphan Receptor beta (RORb), RORB (gene 6096) (Q92753 whole entry, looked up, the tested form may be a part): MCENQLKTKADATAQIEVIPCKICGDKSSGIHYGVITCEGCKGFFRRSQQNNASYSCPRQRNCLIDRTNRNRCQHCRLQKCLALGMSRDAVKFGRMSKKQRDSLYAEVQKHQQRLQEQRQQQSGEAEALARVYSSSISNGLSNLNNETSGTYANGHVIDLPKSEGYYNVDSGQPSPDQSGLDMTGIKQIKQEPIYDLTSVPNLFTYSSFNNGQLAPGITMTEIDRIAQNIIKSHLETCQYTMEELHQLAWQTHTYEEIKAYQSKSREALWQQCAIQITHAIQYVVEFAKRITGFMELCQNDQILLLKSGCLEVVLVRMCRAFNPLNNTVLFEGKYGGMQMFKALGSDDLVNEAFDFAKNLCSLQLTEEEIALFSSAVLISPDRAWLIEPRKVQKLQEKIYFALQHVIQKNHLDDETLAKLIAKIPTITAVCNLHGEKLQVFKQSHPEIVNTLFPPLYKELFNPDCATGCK
How it was run: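 HepG2, transient MRTU transfection (GAL4-UAS reporters, exogenous NR-Gal4 chimeras); 24 h compound exposure; total RNA → RT-PCR → 6-FAM primer extension → HpaI digest → CE fluorescence. Positive direction vs DMSO baseline.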

Measured: AC50

N#Cc1c(Cl)cccc1Cl
active: [4] 13.7 µM | [16] 72.3 µM
not listed: [17] | [18] | [19] | [20]
inactive: all other assays above

CN/C(=N\[N+](=O)[O-])NCc1cnc(Cl)s1
not listed: [3] | [12] | [15] | [19] | [20]
inactive: all other assays above

COC(=O)NS(=O)(=O)c1ccc(N)cc1
not listed: [12] | [18] | [19] | [20]
inactive: all other assays above

COc1cc(Cl)c(OC)cc1Cl
not listed: [12] | [20]
inactive: all other assays above

CCN(CC)c1nc(C)cc(OP(=S)(OC)OC)n1
active: [5] 8.94 µM | [14] 28.7 µM | [15] 46.1 µM | [16] 13.8 µM
not listed: [20]
inactive: all other assays above

O=C1C2CC=CCC2C(=O)N1SC(Cl)(Cl)Cl (stereo not drawn)
active: [9] 26.6 µM | [14] 32.4 µM
not listed: [10] | [19]
inactive: all other assays above

CCC(C)n1c(=O)[nH]c(C)c(Br)c1=O (stereo not drawn)
not listed: [10] | [12] | [15] | [17] | [18] | [19]
inactive: all other assays above

CO/N=C(/C1=NOCCO1)c1ccccc1Oc1ncnc(Oc2ccccc2Cl)c1F
active: [4] 0.946 µM | [5] 0.833 µM | [8] 5.95 µM | [14] 17.4 µM
not listed: [10] | [11] | [17] | [18] | [19] | [20]
inactive: all other assays above

CS(=O)(=O)c1ccc(C(=O)C2C(=O)CCCC2=O)c([N+](=O)[O-])c1
not listed: [10] | [17] | [18] | [19] | [20]
inactive: all other assays above

CNC(=O)N(C)c1nnc(C(C)(C)C)s1
active: [4] 60.1 µM
not listed: [10] | [11] | [17] | [19] | [20]
inactive: all other assays above

Cc1cnc(C2=NC(C)(C(C)C)C(=O)N2)c(C(=O)O)c1 (stereo not drawn)
active: [4] 13 µM | [16] 50 µM
not listed: [3] | [12] | [17]
inactive: all other assays above

CCCC(=NOCC)C1=C(O)CC(CC(C)SCC)CC1=O (stereo not drawn)
not listed: [11] | [17]
inactive: all other assays above

CCNC(=O)NC(=O)C(C#N)=NOC
not listed: [3] | [6] | [11] | [16] | [17] | [19]
inactive: all other assays above

CC(C)(C)C(=O)C(Oc1ccc(Cl)cc1)n1cncn1 (stereo not drawn)
active: [4] 20.3 µM | [5] 19.4 µM | [18] 50 µM | [16] 19.9 µM
not listed: [10] | [11] | [17] | [20]
inactive: all other assays above

Cn1c(-c2ccccc2)cc(-c2ccccc2)[n+]1C
active: [8] 3.97 µM
not listed: [3] | [10] | [15] | [16] | [17] | [18] | [19] | [20]
inactive: all other assays above

COC(=O)NC(=S)Nc1ccccc1NC(=S)NC(=O)OC
active: [4] 11.6 µM | [5] 30.8 µM
not listed: [11] | [17] | [18] | [19]
inactive: all other assays above
